“And” between values parts separate entries of the source, which are not always exact repeats. Equal entries are not always repeated. Structures can show the parent of a compound that is named as a salt. A number with no mark means an inactive call.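 The calls were made as follows: active = log2 fold change beyond 2 SD from the library mean after excluding viability outliers; inactive = within 2 SD.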
target: PARP1 L713F-nLuc biosensor (HCT116) (UniProt P09874); experiment: PARP1 L713F-nLuc/akaLuc ratio relative to DMSO control (biosensor stabilization) (fold change); higher = more PARP1 biosensor stabilization (target engagement / stabilizer), active = hit call of the paper; settings: stock concentration (mM; final µM = stock mM x 1): 10; 24 h
Sequence (P09874 whole entry L713F, looked up): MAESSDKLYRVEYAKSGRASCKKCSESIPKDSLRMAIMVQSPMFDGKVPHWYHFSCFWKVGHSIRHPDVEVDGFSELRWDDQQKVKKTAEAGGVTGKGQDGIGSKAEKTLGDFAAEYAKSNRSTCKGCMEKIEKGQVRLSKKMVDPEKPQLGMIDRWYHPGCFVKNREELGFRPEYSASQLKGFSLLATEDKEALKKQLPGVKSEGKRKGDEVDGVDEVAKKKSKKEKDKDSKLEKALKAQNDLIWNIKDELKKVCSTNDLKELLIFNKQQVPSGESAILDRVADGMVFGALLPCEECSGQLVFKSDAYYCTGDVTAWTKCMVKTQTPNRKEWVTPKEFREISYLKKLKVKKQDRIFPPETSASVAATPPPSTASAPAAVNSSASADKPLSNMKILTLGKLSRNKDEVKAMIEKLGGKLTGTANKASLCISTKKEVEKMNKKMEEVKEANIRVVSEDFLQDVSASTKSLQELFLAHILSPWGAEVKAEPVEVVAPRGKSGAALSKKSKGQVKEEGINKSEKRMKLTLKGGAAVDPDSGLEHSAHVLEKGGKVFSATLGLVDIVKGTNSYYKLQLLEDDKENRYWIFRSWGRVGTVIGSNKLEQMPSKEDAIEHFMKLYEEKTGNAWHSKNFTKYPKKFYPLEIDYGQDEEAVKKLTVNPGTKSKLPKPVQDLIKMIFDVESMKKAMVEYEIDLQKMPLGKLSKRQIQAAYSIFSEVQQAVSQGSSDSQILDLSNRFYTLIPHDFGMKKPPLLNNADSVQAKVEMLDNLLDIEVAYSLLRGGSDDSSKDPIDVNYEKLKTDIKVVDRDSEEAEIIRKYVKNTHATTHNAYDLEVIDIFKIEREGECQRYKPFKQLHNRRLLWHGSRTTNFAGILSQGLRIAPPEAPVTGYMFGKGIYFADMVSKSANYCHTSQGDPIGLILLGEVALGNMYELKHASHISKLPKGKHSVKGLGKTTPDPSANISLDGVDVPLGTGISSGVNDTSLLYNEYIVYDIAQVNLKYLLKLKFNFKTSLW

Compound	PARP1 L713F-nLuc/akaLuc ratio
C=CC(=O)N1CCC[C@@H](n2nc(-c3ccc(Oc4ccccc4)cc3)c3c(N)ncnc32)C1	0.773
Cc1nc2sccn2c(=O)c1CCN1CCC(=C(c2ccccc2)c2ccc(F)cc2)CC1	1.01
COc1cc2c(NC3CCN(C4CCCCC4)CC3)nc(N3CCCN(C(C)C)CC3)nc2cc1OCCCN1CCCCC1	0.886
CO[C@@H](C(=O)N1Cc2[nH]nc(NC(=O)c3ccc(N4CCN(C)CC4)cc3)c2C1)c1ccccc1 [Danusertib]	0.752
CNc1nc(Nc2cn(C(C)(C)C#N)nc2C)ncc1C(F)(F)F	0.811
Nc1nc(OCc2cc(Br)cs2)c2[nH]cnc2n1 [Lomeguatrib]	1.01
COc1cc(N2CCC(N3CCN(C)CC3)CC2)ccc1Nc1ncnc(Nc2ccccc2S(=O)(=O)C(C)C)n1	0.97
NS(=O)(=O)NCCNc1nonc1/C(=N/O)Nc1ccc(F)c(Br)c1	0.587
O=C(O)c1ccc(CN2CCC(CN[C@@H]3C[C@H]3c3ccccc3)CC2)cc1	0.815 and 0.79 and 0.987
Cc1csc(-c2nnc(Nc3ccc(Oc4ncccc4-c4ccnc(N)n4)cc3)c3ccccc23)c1	1.02
O=C(c1cc(Cc2n[nH]c(=O)c3ccccc23)ccc1F)N1CCn2nc(C(F)(F)F)nc2C1 [Fluzoparib]	3.72 (active)
CC(C)Oc1ccc(-c2nn([C@@H](C)c3oc4ccc(F)cc4c(=O)c3-c3cccc(F)c3)c3ncnc(N)c23)cc1F [umbralisib (TGR-1202)]	1.01
CCN(CC)CCNC(=O)c1c(C)[nH]c(/C=C2\C(=O)Nc3ccc(-c4csc(-c5ccccc5)n4)cc32)c1C [Amcasertib (BBI503)]	0.885
O=C(O)CNC(=O)c1c(O)cc(CCc2ccccc2)n2ncnc12 [Enarodustat]	1.29
O=C(CNC(=O)[C@H](COP(=O)(O)O)NC(=O)CCc1c[nH]c2ccccc12)NCCCCc1ccccc1	1.08
O=c1[nH]nc2c3c(cccc13)N=C(CN1Cc3ccccc3C1)N2	8.18 (active)
CO[C@H]1C(=O)[C@]2(C)[C@@H](OC)C[C@H]3OC[C@@]3(OC(C)=O)[C@H]2[C@H](OC(=O)c2ccccc2)[C@]2(O)C[C@H](OC(=O)[C@H](O)[C@@H](NC(=O)OC(C)(C)C)c3ccccc3)C(C)=C1C2(C)C [Cabazitaxel]	1.2
CN1CCN(c2ccc3nc(-c4c(N)c5c(F)cccc5[nH]c4=O)[nH]c3c2)CC1 [Dovitinib (TKI258) Lactate]	0.754
CC(=O)Nc1ccc(C(=O)Nc2ccc(F)cc2N)cc1	0.984
Cc1cc(Nc2cc(CN3CCOCC3)c3nc(C)c(Cc4ccc(Cl)cc4F)n3n2)n[nH]1	1.18
N#Cc1cccnc1N1CCN(C(=O)c2cccc(Cc3n[nH]c(=O)c4ccccc34)c2)CC1	2.72 (active)
COc1ccc(-n2c(SCCCN3C(=O)c4cccc5cccc(c45)C3=O)nnc2-c2ccncc2)cc1	0.933
CCCCCC1CC1CC1CC1CCCCCCCC(=O)OC (stereo not given)	1
NC(=O)c1cccc2cn(-c3ccc([C@@H]4CCCNC4)cc3)nc12 [Niraparib (R-enantiomer)]	8.24 (active)
CN(C)C[C@@H]1CCn2cc(c3ccccc32)C2=C(C(=O)NC2=O)c2cn(c3ccccc23)CCO1 [Ruboxistaurin (hydrochloride)]	0.778
CNC(=O)c1cc(Oc2ccc(NC(=O)Nc3ccc(Cl)c(C(F)(F)F)c3)c(F)c2)ccn1 [Regorafenib (BAY 73-4506)]	0.687
CC1=C2C(=O)O[C@@H](c3ccoc3)[C@]2(C)CCC1 [Fraxinellone]	0.831
CC(C)(C)C[C@@H]1N[C@@H](C(=O)N[C@H]2CC[C@H](O)CC2)[C@H](c2cccc(Cl)c2F)[C@]12C(=O)Nc1cc(Cl)ccc12	0.287 (active)
COc1cc2ncnc(Nc3cc(Br)c(O)c(Br)c3)c2cc1OC	1.37
Cc1[nH]nc(C(F)(F)F)c1Cc1sc2c(c1C(=O)N1C[C@](C)(O)CO1)c(=O)n(C)c(=O)n2C(C)C	0.93
